Hits are enriched below; roughly 6% of the tested compounds scored in any of these assays.
D1 antag – human D1 dopamine receptor antagonism | AID 504652 | HEK293 TREx D1 cells, calcium flux, dopamine EC80; stronger effect = lower value | 3.2% of 360,000 active | activity change, negative = inhibition, % at 10 µM | P21728; in the data active = activity change below about -30%; note: % is set by controls: 0 for no effect and ±100 for the full control effect
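Compound effects on dopamine-evoked calcium signalling were measured in tetracycline-induced HEK293 Trex D1 cells. Dopamine at EC80 followed a 180 s compound pre-read, and fluorescence was tracked kinetically for 180 s more.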
D1 PAM – potentiators of human D1 dopamine receptor; P21728; HEK293 TREx D1 cells, calcium flux, dopamine EC20 potentiation; potentiation, % at 10 µM; 0.036% of 360,000 active; in the data active = potentiation above about 30%; note: 0% is about no effect
D3 antag – blocks the human D3 dopamine receptor; P35462; D3R cells, DiscoveRx beta-arrestin luminescence, antagonist mode; stronger effect = lower value; max response, negative = inhibition, %; 2.5% of 360,000 active; AID 652054; in the data active = max response below about -50%; inconclusive = no clear call, values can overlap the other calls; note: % is set by controls: 0 for no effect and ±100 for the full control effect
Target sequence (P35462 whole entry, looked up): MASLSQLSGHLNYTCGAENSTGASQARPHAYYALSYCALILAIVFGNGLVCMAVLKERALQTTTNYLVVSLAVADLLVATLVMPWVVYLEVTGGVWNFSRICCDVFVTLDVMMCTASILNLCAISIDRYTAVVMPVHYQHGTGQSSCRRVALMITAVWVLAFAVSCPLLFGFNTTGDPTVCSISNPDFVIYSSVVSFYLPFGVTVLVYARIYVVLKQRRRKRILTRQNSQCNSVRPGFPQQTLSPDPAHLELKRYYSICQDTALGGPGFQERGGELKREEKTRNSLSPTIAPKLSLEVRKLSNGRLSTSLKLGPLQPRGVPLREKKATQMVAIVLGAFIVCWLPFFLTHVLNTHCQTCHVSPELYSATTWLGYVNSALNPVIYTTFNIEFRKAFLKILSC
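Cells plated overnight at 1500 cells/well, then exposed to library compounds with dopamine controls for 90 minutes at 37 degrees C. DiscoveRx reagent added for 30–60 minutes at room temperature; luminescence read, quantitative HTS format.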
D1 ag – agonists of human D1 dopamine receptor; HEK293 T-REx D1 cells, calcium flux, agonist mode; activation, % at 2 µM; 1% of 360,000 active; AID 504660; in the data active = activation above about 30%; note: 0% is about no effect
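Tetracycline-induced HEK293 TREx D1 cells, force-coupled to calcium signalling, were dye-loaded with a no-wash calcium kit. Compound was pin-added after a 10 s baseline. Fluorescence was read kinetically at 1 cycle/s for 180 s, with calcium rises flagged as agonism.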
DRD3 agonist – agonists of human D3 dopamine receptor | 0.58% of 410,000 active | P35462 | D3R DiscoveRx beta-arrestin cells, luminescence, 90 min | max activation, %; in the data active = max activation above about 30%; note: 0% is about no effect
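Agonist-mode cell screen: cells plated at 1500/well and incubated overnight at 37 °C, then exposed to library compounds for 90 min at 37 °C. Detection reagent was added for 30–60 min at room temperature, and luminescence was read.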
* marks the source's active call; other numbers are inactive results; u = inconclusive; x = not tested or not shown.

SMILES	D1 antag	D1 PAM	D3 antag	D1 ag	DRD3 agonist
CCC(Sc1nc2c(sc3ccccc32)c(=O)n1CCCC(=O)NC1CCCC1)C(=O)Nc1cccc(OC)c1 (stereo unspecified)	6.8	0.1	x	3.8	-11.7
CC(C)C(=O)N1CCN(c2ccc(NC(=O)c3ccc([N+](=O)[O-])o3)cc2)CC1	-1.6	-0.8	u	3.9	-7.0
CCOC(=O)C1(C)C=C(Nc2ccc(C(N)=O)cc2)C(=O)N1c1ccccc1 (stereo unspecified)	-8.1	-1.9	x	-0.3	-1.2
COC(=O)c1ccc(C2C(C(C)=O)=C(C)Nc3ncnn32)cc1 (stereo unspecified)	2.0	2.0	-73.9*	0.8	-3.2
O=C(O)CC/C(=N\Nc1ccc(S(=O)(=O)N2CCCC2)cc1[N+](=O)[O-])c1cccs1	-9.0	-1.1	-27.5	0.4	-6.3
COCCCNC(=O)C1CCN(C(=O)c2cc3sccc3n2Cc2ccc(Cl)cc2)CC1	-38.5*	-4.7	x	10.7	1.6
CCc1ccc(S(=O)(=O)NCCc2csc(C)n2)s1	-37.3*	-0.7	10.8	0.9	2.3
COC(=O)c1cc(C#N)c(N2CC(C)OC(C)C2)nc1C (stereo unspecified)	-4.4	2.0	-0.9	1.2	3.1
CCOC(=O)c1cc(C#N)c(Oc2cccc(C(F)(F)F)c2)nc1-c1ccccc1	-5.5	-5.4	12.6	18.3	0.9
O=c1oc2ccccc2cc1-c1cn2cc(Cc3ccc(Br)cc3)sc2n1	22.4	1.9	x	45.3*	-4.2
CCOc1cccc(CNCCNC(=O)c2nonc2N)c1	4.2	-3.6	-50.4*	2.7	-10.8
CC(CN1CCOCC1)OC(=O)c1ccc(Br)cc1 (stereo unspecified)	6.9	5.3	-67.3*	2.3	-17.6
COC(=O)c1c(NC(=O)c2ccccc2)sc2c1CC(C)(C)NC2(C)C	-31.1*	-2.0	-26.1	2.4	0.5
O=C(Nc1cc(Cl)ccc1N1CCOCC1)c1ccc(N2CCCCC2)c([N+](=O)[O-])c1	x	x	-13.2	x	-10.9
CCOC(=O)C1(CCOc2ccccc2)CCN(Cc2cccc(-n3cccn3)c2)CC1	-15.2	-5.0	-60.4*	14.7	-11.0
O=C(Nc1ccc(N2CCN(C(=O)c3ccccc3)CC2)cc1)c1ccc([N+](=O)[O-])o1	-8.5	-5.6	-56.2*	1.7	-15.9
Cc1cccnc1CNC(=O)C1CCC(=O)N(CCc2cccc(F)c2)C1 (stereo unspecified)	-8.5	-13.2	9.0	-0.1	3.7
COCCNCCOCCOc1ccc(Cl)c(C)c1	x	-3.1	-51.8*	32.0*	-20.2
CC(c1ccccc1C(O)(c1ccccc1)c1ccccc1)N(C)C (stereo unspecified)	-38.9*	-2.6	-21.1	99.9*	2.8
CC1N(C)c2cccc3cccc(c23)N1C	-41.3*	-6.3	2.2	0.1	2.3
COc1ccc2c(c1)Sc1ccccc1N2CCN(C)C	-16.0	-10.6	-81.1*	15.9	-20.0
Cc1ccc(C(=O)N2CCCC(N(C)Cc3ccccc3)C2)s1 (stereo unspecified)	-7.4	0.7	-61.7*	0.7	-11.9
COc1ccccc1-n1cnnc1SC(C)C(=O)Nc1cccc([N+](=O)[O-])c1 (stereo unspecified)	-14.2	-6.0	-16.5	6.2	-4.6
NC(=O)CC[C@@H]1NC(=O)[C@H](CO)NC(=O)c2cc([N+](=O)[O-])cc(I)c2OCC[C@@H](C(N)=O)NC1=O	2.0	-4.0	-2.9	-3.6	7.5
Cc1ccccc1N(CC(=O)NCc1ccco1)C(=O)CCC(=O)Nc1nccs1	-32.4*	-3.1	6.3	3.3	6.4
SMILES	D1 antag	D1 PAM	D3 antag	D1 ag	DRD3 agonist
c1ccc(C[C@H]2CNCCN2CCc2cccc3ccccc23)cc1	-3.8	0.8	1.2	18.0	-10.4
COC(=O)c1c(NC(=S)NNC(=O)c2ccc(Cl)s2)sc(C(=O)N(C)C)c1C	20.1	-7.8	-19.3	2.6	-3.4
CCCS(=O)(=O)N1CCC(C(=O)NCCN2CCC(Cc3ccccc3)CC2)CC1	-9.3	-6.7	-56.5*	0.1	4.8
CCS(=O)(=O)c1ccc2oc(SCC(=O)NCCC3=CCCCC3)nc2c1	-7.4	-6.9	-51.0*	2.7	10.9
O=C(Nc1cc(C(=O)N2CCCC2)ccc1N1CCCC1)c1ccccc1F	6.5	-1.4	55.9	2.0	61.3*
CC(C)(C)Cc1nnc(NC(=O)c2ccco2)s1	-29.1	2.1	-18.9	1.8	6.0
c1ccc(NC2=NCCN2CCC2CCCCC2)cc1	-3.8	-3.0	-63.0*	2.0	-91.1
COC1=C(Nc2ccc(OC)cc2)C(=O)c2ccccc2C1=O	-17.6	-3.4	19.0	3.1	0.8
CCC(=O)Nc1cccc(NC(=O)c2ccc(C)c([N+](=O)[O-])c2)c1	-14.2	-5.6	14.9	1.1	-1.1
COc1ccc(/C=C2\CCCc3c2nc2ccccc2c3C(=O)O)cc1OC	-34.9*	-9.2	x	236.0*	x
CCCCOc1ccc(C(=O)Nc2ccc(SC(F)F)cc2)cc1OC	-13.5	-4.0	u	3.7	0.0
CCc1ccc(NC(=O)C(C)OC(=O)C2CCN(c3ccc(C(F)(F)F)cn3)CC2)cc1 (stereo unspecified)	-11.2	-3.8	16.7	8.7	6.6
O=[N+]([O-])c1cccc(/C=N/n2c(COc3ccccc3)n[nH]c2=S)c1	3.8	3.2	-2.0	7.9	-30.9
CCN(CC)CCCNC(=O)C1c2ccccc2C(=O)N(C)C1c1ccc(OC)cc1 (stereo unspecified)	-8.6	-3.6	-52.0*	1.1	-3.6
COc1cccc(C(=O)c2sc(Nc3ccc(C)cc3C)c(S(=O)(=O)c3ccccc3)c2N)c1	2.1	0.7	x	10.5	7.6
CCN(CC)CCNc1nc2ccccc2n1C	-37.4*	-0.7	-17.7	2.4	1.2
Cc1cc(C)n2ncc(C(=O)NCc3ccccc3)c2n1	-3.9	12.3	-15.7	0.3	2.0
Cc1cc(C)n(-c2nc(NCCCN(C)C)c3c4c(sc3n2)CCCC4)n1	-24.1	-8.6	-9.3	10.0	-8.5
COc1ccc(S(=O)(=O)N2CCC(C(=O)NCc3ccncc3)CC2)cc1Cl	-10.2	-2.5	-5.9	0.4	-2.1
CCc1ccc(NC(=O)CCn2c(=O)c3cccn3c3ccccc32)cc1	3.9	16.9	-54.2*	3.8	-20.7
Cn1c(=O)c([N+](=O)[O-])c(-n2ccnc2)c2ccccc21	5.2	-0.2	-50.6*	2.5	-22.1
C/C(=N\Nc1ccc(C#N)cc1[N+](=O)[O-])c1ccc(O)cc1	-43.1*	-4.0	-19.3	5.6	-6.4
S=c1[nH]nc(Cc2sc(-c3ccccc3)nc2-c2ccccc2)o1	-9.1	-2.9	-67.0*	0.7	4.0
CCOC(=O)c1ccc(Nc2c(-c3ccc(N(C)C)cc3)nc3nc[nH]n23)cc1	-7.8	-0.7	x	10.5	2.1
O=C(COc1ccc(S(=O)(=O)NC2CCCCC2)cc1)NC1CCCC1	-42.9*	-2.2	8.2	4.4	-2.2
CCC1Oc2ccccc2N(CC(=O)NCCCN2CCN(c3ccc(OC)cc3)CC2)C1=O (stereo unspecified)	-90.0*	-6.1	-14.0	5.7	-12.7
O=C(Nc1ccc(S(=O)(=O)Nc2ccccc2F)cc1)N1CCCCC1	8.7	1.6	-16.9	13.2	-7.7
CCC(=O)N1CCc2cc(Br)cc(S(=O)(=O)N3CCCC(C(=O)NCc4ccc(OC)cc4)C3)c21 (stereo unspecified)	-16.6	1.3	x	-0.7	0.2

Screening data: PubChem, National Center for Advancing Translational Sciences (NCATS)
